About 83,000 compounds went through this panel and 20% of them were active in at least one assay; those are over-represented in the sample as a whole.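 Activity criterion: percent growth below 10, measured after cells in 96-well plates were exposed to a single compound concentration for 48 hours.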 Unmarked numbers belong to inactive results. The source made the active and inactive calls.
What was measured:
Assay in all cases: NCI-60 one-dose screen, 48 h (100 = growth as untreated, 0 = no growth, -100 = all killed)
NCI-H23 lung = settings: 10 µM unless noted
NCI-H226 lung = settings: 10 µM unless noted
NCI-H322M lung = settings: 10 µM unless noted
HOP-62 NSCLC = settings: 10 µM unless noted
NCI-H460 lung = settings: 10 µM unless noted
NCI-H522 lung = settings: 10 µM unless noted
A549/ATCC NSCLC = settings: 10 µM unless noted
786-0 renal = settings: 10 µM unless noted
COLO 205 colon = settings: 10 µM unless noted
DU-145 prostate = settings: 10 µM unless noted
K-562 leukemia = settings: 10 µM unless noted
MALME-3M melanoma = settings: 10 µM unless noted
MDA-MB-231 breast = settings: 10 µM unless noted
RXF 393 renal = settings: 10 µM unless noted
SF-268 CNS = settings: 10 µM unless noted
SF-295 CNS = settings: 10 µM unless noted
SF-539 CNS = settings: 10 µM unless noted
UACC-257 melanoma = settings: 10 µM
M14 melanoma = settings: 10 µM unless noted

SMILES | growth (NCI-H23 lung) | growth (NCI-H226 lung) | growth (NCI-H322M lung) | growth (HOP-62 NSCLC) | growth (NCI-H460 lung) | growth (NCI-H522 lung) | growth (A549/ATCC NSCLC) | growth (786-0 renal) | growth (COLO 205 colon) | growth (DU-145 prostate) | growth (K-562 leukemia) | growth (MALME-3M melanoma) | growth (MDA-MB-231 breast) | growth (RXF 393 renal) | growth (SF-268 CNS) | growth (SF-295 CNS) | growth (SF-539 CNS) | growth (UACC-257 melanoma) | growth (M14 melanoma)
O=C1[C@H]2Cc3c([nH]c4ccccc34)[C@@H](c3c(Cl)cccc3Cl)N2C(=O)CN1C1CCN(Cc2ccccc2)CC1 | 104% | 103% | 101% | 90.7% | 8% (active) | 38.2% | 94.2% | -58.2% (active) | 101% | 39.2% | 5.96% (active) | 61.4% | 89.3% | 81.6% | 73.8% | 106% | 93.5% | 105% | 78.1%
COc1ccc(N2C(=O)c3cc(OC)c(OC)cc3NC2SCc2ccccc2)cc1 (stereo unspecified) | 107% | 102% | 104% | 107% | 122% | 95.2% | 110% | 117% | 109% | 110% | 88.6% | 95.2% | 91.5% | 144% | 110% | 103% | 94.3% | 105% | –
O=C1[C@@H]2Cc3c([nH]c4ccccc34)[C@H](c3c(Cl)cccc3Cl)N2C(=O)CN1C1CCN(Cc2ccccc2)CC1 | 41.7% | 74.9% | 77.7% | 81.3% | 9.15% (active) | 63.5% | 12.7% | -26.6% (active) | 75% | 31.6% | -8.4% (active) | 44.9% | 55.4% | 55.9% | 52.5% | -79.4% (active) | 70.3% | 46.4% | 23.3%
C#C[C@]1(O)CC[C@H]2[C@@H]3CC=C4c5sc(-c6ccccn6)nc5CC[C@]4(C)[C@H]3CC[C@@]21C | 81.2% | 94.4% | 90.6% | 77.5% | 75.9% | 91.6% | – | 24.5% | 90.9% | 90.2% | 31.9% | 81.9% | 78.6% | -34.4% (active) | 82.4% | -37.3% (active) | 30.9% | 70.5% | 74.8%
Cc1cn(-c2cc(NC(=O)c3cncc(C#Cc4cnc5ccc(O[C@@H]6CCOC6)nn45)c3)cc(C(F)(F)F)c2)cn1 | -46.6% (active) | -16% (active) | -12.7% (active) | -12% (active) | -76.9% (active) | -69.3% (active) | -75.3% (active) | -88.2% (active) | -84.9% (active) | -86.5% (active) | -17.6% (active) | -83% (active) | -35.5% (active) | -91.5% (active) | -42.1% (active) | -21.7% (active) | -90.5% (active) | -19% (active) | -96.2% (active)
C#CCOc1ccc(C(Nc2cc(Cl)ccc2Cl)c2nnnn2C2CCCCC2)cc1 (stereo unspecified) | 88.6% | 85.3% | 87.4% | 86.4% | 88.3% | 69.9% | 80.5% | 90% | 107% | 97.7% | 83.5% | 101% | 73.7% | 92.6% | 83.4% | 80.7% | 95.3% | 102% | 92.2%
COc1ccc(Cn2cc3c(c2-c2cc(OC)c(OC)c(OC)c2)CCCc2cnoc2-3)cc1N | 47.1% | 66.9% | 46.3% | 51.1% | 11.5% | 12.5% | – | 38.1% | 12.7% | 17.2% | 20.3% | 54.9% | 35.2% | -5.39% (active) | 58% | 0% (active) | 1.95% (active) | 90.3% | –
Cc1nc(-c2cc3ccccc3c(N3CCN(C)CC3)n2)cs1 | 99.9% | 101% | 106% | 98.1% | 103% | 94% | 97.7% | 93.2% | 88.5% | 109% | 91.5% | 96.5% | 90.3% | – | 87.3% | 93.1% | 85.2% | 101% | 95.4%
COc1cc2cc(Oc3ccc(NC(=O)Nc4cc(C(F)(F)F)cc(C(F)(F)F)c4)cc3)c(C)nc2cc1OCCN(C)C | 104% | 98.6% | 109% | 101% | 107% | 102% | 104% | 106% | 115% | 120% | 106% | 106% | 104% | 112% | 106% | 103% | 100% | 103% | 107%
O=C(NNc1nc2cc(F)cc(F)c2n2cccc12)c1ncccn1 | 11.2% | -2.14% (active) | 25.5% | 19.7% | 6% (active) | -2.87% (active) | 18.7% | 0.547% (active) | 16.9% | 20.6% | 17.8% | 25.9% | 34.9% | 33% | 13.6% | 12.6% | -0.152% (active) | 12.9% | -18.1% (active)
COc1ccc(-c2cc(-c3cccc4ccccc34)n3c(n2)nc2ccccc23)cc1OC | 44.7% | 19.8% | 75.8% | -0.816% (active) | 3.44% (active) | 48.1% | 24.2% | 10.5% | 65.4% | 15.7% | 32.8% | 16.9% | 66.7% | – | 35.3% | 2.25% (active) | 31.1% | 60.8% | 36%
CC1=CC(=O)CC(C)(C)[C@@]1(O)/C=C/C(C)=C\C(=O)O | -29.3% (active) | -46.5% (active) | -11.3% (active) | -41.6% (active) | -6.19% (active) | -41.6% (active) | -27.6% (active) | -43.2% (active) | -57.6% (active) | -21.8% (active) | 0.164% (active) | -57.5% (active) | -18% (active) | -64.2% (active) | -5.99% (active) | -38.7% (active) | -46.5% (active) | – | -77.3% (active)
C#C[C@]1(O)CC[C@H]2[C@@H]3CC=C4c5sc(Nc6ccncc6)nc5CC[C@]4(C)[C@H]3CC[C@@]21C | 2.43% (active) | -4.76% (active) | 31.7% | -42.3% (active) | 4.53% (active) | -37% (active) | -14.7% (active) | -60.2% (active) | -46.9% (active) | 21% | 2.23% (active) | -71.1% (active) | 21.7% | -62.9% (active) | -15.9% (active) | -70.8% (active) | -61.1% (active) | -44.3% (active) | -49.7% (active)
CC[C@@](C)(NC(=O)C(C)(C)NC(=O)[C@@H](NC(=O)[C@@H]1CCCN1C(=O)C(C)(C)NC(=O)[C@H](CC(C)C)NC(=O)CNC(=O)C(C)(C)NC(=O)[C@@H](NC(=O)C(C)(C)NC(=O)[C@H](CCC(N)=O)NC(=O)[C@H](C)NC(=O)C(C)(C)NC(=O)[C@H](C)NC(=O)C(C)(C)NC(=O)[C@H](C)NC(=O)C(C)(C)NC(C)=O)C(C)C)C(C)C)C(=O)N[C@@H](CCC(N)=O)C(=O)N[C@@H](CCC(N)=O)C(=O)N[C@H](CO)CC1CCCCC1 | 16.2% [5 µM] | 47.8% [5 µM] | 48.8% [5 µM] | 47.2% [5 µM] | 35.1% [5 µM] | 1.56% [5 µM] (active) | 47.8% [5 µM] | -14.2% [5 µM] (active) | -7.42% [5 µM] (active) | 35.1% [5 µM] | 32.1% [5 µM] | -18.4% [5 µM] (active) | 32.7% [5 µM] | 23.7% [5 µM] | 32.6% [5 µM] | 81.8% [5 µM] | 18.8% [5 µM] | – | 58.4% [5 µM]
O=S(=O)(Nc1ccc(-c2nc(-c3cccc(O)c3)c(-c3ccnc(Br)c3)[nH]2)cc1)c1ccccc1 | 16.2% | 40.1% | 41.7% | 33.1% | 19.7% | 25.5% | 51.5% | 17.7% | 43.3% | 54.6% | 2.08% (active) | 39.8% | 23% | -16.3% (active) | 37.1% | 10.4% | 44.4% | 44.5% | 26.1%
Oc1ccc(CSc2nnc(-c3ccccc3)n2-c2ccccc2)c2cccnc12 | 18.8% | 19.8% | 18.5% | 11.1% | 1.36% (active) | 12.6% | 13% | 18.7% | 61.7% | 21.3% | 11.2% | 12.2% | 31% | -4.02% (active) | 17.2% | 0.953% (active) | 0.484% (active) | 3.18% (active) | -10.6% (active)

— PubChem BioAssay (NCI)
